From PubChem BioAssay (NCI)
Compounds without any hit were thinned out: in the full panel of roughly 83,000, 20% have a hit.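 Cell lines were cultured in 96-well plates, exposed to a single compound concentration, and assessed for percent growth 48 hours later.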 Calls of active or inactive are those of the source. Rule for the calls: active = growth percent below 10; inactive = the rest.

Assays:
Experiment in all cases: NCI-60 one-dose screen, 48 h (100 = growth as untreated, 0 = no growth, -100 = all killed)
Settings in all cases: 10 µM unless noted
HCT-15 colon = test system: HCT-15 colon
HT29 colon = test system: HT29 colon
SNB-75 CNS = test system: SNB-75 CNS
SNB-19 CNS = test system: SNB-19 CNS
U251 CNS = test system: U251 CNS
SK-MEL-5 melanoma = test system: SK-MEL-5 melanoma
UACC-62 melanoma = test system: UACC-62 melanoma
LOX IMVI melanoma = test system: LOX IMVI melanoma
SK-MEL-28 melanoma = test system: SK-MEL-28 melanoma
PC-3 prostate = test system: PC-3 prostate

Measured: growth

Cn1ncc2c(Nc3ccc(Br)cc3)nc(Nc3ccc(Br)cc3)nc21
inactive: HCT-15 colon 22.4% | HT29 colon 33.4% | SNB-75 CNS 66.9% | SNB-19 CNS 71.4% | U251 CNS 33.4% | SK-MEL-5 melanoma 47.6% | UACC-62 melanoma 56.1% | SK-MEL-28 melanoma 50.1%
active: LOX IMVI melanoma -5.28%

O=C1CSC(c2ccccc2)N1c1ccccc1 (stereo unspecified)
inactive: HCT-15 colon 98.9% | HT29 colon 116% | SNB-75 CNS 99.5% | SNB-19 CNS 99.1% | U251 CNS 102% | SK-MEL-5 melanoma 98.1% | UACC-62 melanoma 103% | LOX IMVI melanoma 97.7% | SK-MEL-28 melanoma 106%

Cc1nn(-c2ccccc2)c2c1C(c1ccc([N+](=O)[O-])cc1)C(C#N)=C(N)O2 (stereo unspecified)
inactive: HCT-15 colon 106% | HT29 colon 105% | SNB-75 CNS 87.7% | SNB-19 CNS 102% | U251 CNS 110% | SK-MEL-5 melanoma 122% | UACC-62 melanoma 96.1% | LOX IMVI melanoma 101% | SK-MEL-28 melanoma 116%

Cl.Fc1c[c-]c(-c2ccccn2)c(F)c1.[Pt].c1ccc([PH+](C[PH+](c2ccccc2)c2ccccc2)c2ccccc2)cc1
active: HCT-15 colon -80.1% | HT29 colon -64.7% | SNB-75 CNS -95.5% | SNB-19 CNS -88.9% | U251 CNS -77.1% | SK-MEL-5 melanoma -98.2% | UACC-62 melanoma -82.3% | LOX IMVI melanoma -88.9% | SK-MEL-28 melanoma -92.5%

CC(C)(C)OC(=O)N1Cc2cc3ccccc3nc2C1CO (stereo unspecified)
inactive: HCT-15 colon 118% | HT29 colon 101% | SNB-75 CNS 76.8% | SNB-19 CNS 111% | U251 CNS 103% | SK-MEL-5 melanoma 96.9% | UACC-62 melanoma 100% | LOX IMVI melanoma 101% | SK-MEL-28 melanoma 101%

N#Cc1cnn2c(-c3ccc(Cl)cc3)nc(NC3CC3)nc12
inactive: HCT-15 colon 90.1% | HT29 colon 88.8% | SNB-75 CNS 87.7% | SNB-19 CNS 86.6% | U251 CNS 97.3% | SK-MEL-5 melanoma 95.3% | UACC-62 melanoma 85.6% | LOX IMVI melanoma 99% | SK-MEL-28 melanoma 113%

O=C1N/C(=N/O)S/C1=C/c1cn(-c2ccccc2)nc1-c1ccccc1
inactive: HCT-15 colon 86.5% | HT29 colon 112% | SNB-75 CNS 70.6% | U251 CNS 97% | PC-3 prostate 89.3% | SK-MEL-5 melanoma 102% | UACC-62 melanoma 102% | LOX IMVI melanoma 68.6% | SK-MEL-28 melanoma 113%

NS(=O)(=O)Oc1ccc(NC(=O)C23CC4CC(CC(C4)C2)C3)cc1Cl
inactive: HCT-15 colon 101% | HT29 colon 103% | SNB-75 CNS 84.3% | SNB-19 CNS 90.9% | U251 CNS 96% | SK-MEL-5 melanoma 91.1% | UACC-62 melanoma 86.8% | LOX IMVI melanoma 82.9% | SK-MEL-28 melanoma 104%

CCN(CCO)CC(=O)c1cc(Cl)cc(Cl)c1Cl
inactive: HCT-15 colon 101% | HT29 colon 81.8% | SNB-75 CNS 95.3% | SNB-19 CNS 105% | U251 CNS 101% | SK-MEL-5 melanoma 105% | UACC-62 melanoma 98.3% | LOX IMVI melanoma 99.6% | SK-MEL-28 melanoma 111%

Cc1cc(NS(=O)(=O)c2ccccc2)c(OS(=O)(=O)c2ccccc2)cc1C
inactive: HCT-15 colon 102% | HT29 colon 111% | SNB-75 CNS 89.5% | SNB-19 CNS 98.1% | U251 CNS 99.8% | SK-MEL-5 melanoma 102% | UACC-62 melanoma 94% | LOX IMVI melanoma 99.3% | SK-MEL-28 melanoma 112%

C=C(C)[C@@H]1CC[C@]2(CO)CC[C@]3(C)[C@H](CC[C@@H]4[C@@]5(C)C=C(C#N)C(=O)C(C)(C)[C@@H]5CC[C@]43C)[C@@H]12
inactive: SNB-75 CNS 52.1% | SK-MEL-5 melanoma 12%
active: HCT-15 colon 3.8% | HT29 colon 8.33% | U251 CNS 9.63% | PC-3 prostate 6.8% | UACC-62 melanoma -33%

OC(COc1cccc2ccccc12)CN1CCN(c2ccccc2)CC1 (stereo unspecified)
inactive: HCT-15 colon 99.6% | HT29 colon 94% | SNB-75 CNS 81.8% | SNB-19 CNS 97.4% | U251 CNS 95.7% | SK-MEL-5 melanoma 90.4% | UACC-62 melanoma 98.2% | LOX IMVI melanoma 92.1% | SK-MEL-28 melanoma 105%

COc1ccc(C2CC(c3cnccn3)=NN2)cc1OC (stereo unspecified)
inactive: HCT-15 colon 107% | HT29 colon 84.9% | SNB-75 CNS 118% | SNB-19 CNS 103% | U251 CNS 96.7% | SK-MEL-5 melanoma 100% | UACC-62 melanoma 103% | LOX IMVI melanoma 104% | SK-MEL-28 melanoma 121%

COc1ccc2c(c1)/C(=C\c1sc(=S)[nH]c1O)C(C(=O)O)=N2
inactive: HCT-15 colon 100% | HT29 colon 104% | SNB-75 CNS 84.6% | SNB-19 CNS 100% | U251 CNS 98.3% | SK-MEL-5 melanoma 101% | UACC-62 melanoma 91.4% | LOX IMVI melanoma 96.6% | SK-MEL-28 melanoma 111%

Cc1ccc(O)c(C(=O)c2ccccc2Cl)c1
inactive: HCT-15 colon 99.5% | HT29 colon 108% | SNB-75 CNS 79.3% | SNB-19 CNS 109% | U251 CNS 98.5% | SK-MEL-5 melanoma 97.6% | UACC-62 melanoma 101% | LOX IMVI melanoma 101% | SK-MEL-28 melanoma 105%

CCCCCCN(CCCCCC)CC(O)c1cccc2ccc(Cl)cc12 (stereo unspecified)
inactive: HCT-15 colon 53.4% | HT29 colon 15.9% | SNB-75 CNS 116% | U251 CNS 55.2% | PC-3 prostate 37.1% | SK-MEL-5 melanoma 61.8% | UACC-62 melanoma 51.4% | LOX IMVI melanoma 34.7% | SK-MEL-28 melanoma 87.9%

C=C1c2c(C)nn(-c3ccc(O)cc3)c2N(C)C23C[C@@H]1C1(C)c4c(C)nn(-c5ccc(O)cc5)c4N(C)C(C)(C[C@H]12)C3 (stereo partly specified)
inactive: HCT-15 colon 11.1% | HT29 colon 17.5% | SNB-75 CNS 64.2% | SNB-19 CNS 48.7% | U251 CNS 33% | SK-MEL-5 melanoma 11.4% | UACC-62 melanoma 32.7% | SK-MEL-28 melanoma 42.6%

CCCCCCCCc1cc[n+](CC(=O)c2ccc(Br)cc2)cc1
active: HT29 colon -88.9% | U251 CNS -85.2% | SK-MEL-5 melanoma -93.5% | UACC-62 melanoma -32.9% | LOX IMVI melanoma -84.8%
inactive: HCT-15 colon 47% | SNB-75 CNS 50.5% | SNB-19 CNS 35.3% | SK-MEL-28 melanoma 32.9%

COc1cccc(-c2cnco2)c1OCc1c(C)c(COc2c(OC)cccc2-c2cnco2)c(C)c(COc2c(OC)cccc2-c2cnco2)c1C
inactive: HCT-15 colon 89.6% | HT29 colon 32.7% | SNB-75 CNS 13% | SNB-19 CNS 67.4% | U251 CNS 40% | SK-MEL-5 melanoma 45.3% | UACC-62 melanoma 42.2% | LOX IMVI melanoma 45.6% | SK-MEL-28 melanoma 55.7%

COc1ccc(C2=NC(=O)NC2c2ccc(OC)cc2)cc1 (stereo unspecified)
inactive: HCT-15 colon 48.4% | HT29 colon 37.2% | SNB-75 CNS 46.7% | SNB-19 CNS 58.5% | U251 CNS 74.6% | SK-MEL-5 melanoma 63% | UACC-62 melanoma 47.2% | LOX IMVI melanoma 64% | SK-MEL-28 melanoma 72.6%

N=C(N)c1ccc(-c2ccc(-c3ccc(Cl)cc3Cl)o2)nc1
inactive: PC-3 prostate 56.2% | SK-MEL-5 melanoma 87% | UACC-62 melanoma 101%
active: HCT-15 colon 2.86% | HT29 colon -23.8% | SNB-75 CNS -20% | U251 CNS -37.3% | LOX IMVI melanoma -82.6%

O=[N+]([O-])c1cccc(/C=C/c2ccccn2)c1
inactive: HCT-15 colon 42.7% | HT29 colon 98% | SNB-75 CNS 58.3% | SNB-19 CNS 74.5% | U251 CNS 38.4% | SK-MEL-5 melanoma 79% | UACC-62 melanoma 86.1% | LOX IMVI melanoma 102% | SK-MEL-28 melanoma 128%

CN(C)c1ccc(-c2cc(-c3ccc(Nc4nc(Nc5ccccc5)nc(Nc5ccc(Cl)cc5)n4)cc3)nc(N)n2)cc1
inactive: HCT-15 colon 34.4% | HT29 colon 34.2% | SNB-75 CNS 48.2% | SNB-19 CNS 66.8% | U251 CNS 29.6% | SK-MEL-5 melanoma 31.3% | UACC-62 melanoma 49.9% | LOX IMVI melanoma 38.1% | SK-MEL-28 melanoma 75.4%

N#Cc1c(N)nc2c(nnn2-c2cccc(C(F)(F)F)c2)c1N
inactive: HCT-15 colon 86.3% | HT29 colon 86% | SNB-75 CNS 82.6% | SNB-19 CNS 93.1% | U251 CNS 85.2% | SK-MEL-5 melanoma 87.9% | UACC-62 melanoma 88.5% | LOX IMVI melanoma 94.7% | SK-MEL-28 melanoma 111%

COc1cc(C(=O)Nc2cc(O)c(CC=C(C)C)c(O)c2)cc2c1O[C@]1(C)CC[C@@H](O)C(C)(C)[C@H]1C2
active: HT29 colon 1.4% | SK-MEL-5 melanoma -23.5% | UACC-62 melanoma 8.82% | LOX IMVI melanoma -12%
inactive: HCT-15 colon 13.3% | SNB-75 CNS 17.9% | U251 CNS 16.3% | PC-3 prostate 18.2% | SK-MEL-28 melanoma 30%

CC(=O)c1sc(-c2ccccc2)cc1N
inactive: HCT-15 colon 95.2% | HT29 colon 88.7% | SNB-75 CNS 99.5% | U251 CNS 82.7% | SK-MEL-5 melanoma 95.7% | UACC-62 melanoma 91% | LOX IMVI melanoma 104% | SK-MEL-28 melanoma 108%

COc1cc2c(cc1OC)-c1ccc3cc4c(cc3c1N(CCCN(C)C)C2)OCO4
inactive: HCT-15 colon 52% | HT29 colon 11.5% | SNB-75 CNS 44.1% | U251 CNS 18.2% | PC-3 prostate 23% | SK-MEL-5 melanoma 43.9% | UACC-62 melanoma 44% | LOX IMVI melanoma 19.5% | SK-MEL-28 melanoma 58.8%

Cc1nc(Nc2ccc(N)cc2)c2ccccc2n1
inactive: HCT-15 colon 89.4% | HT29 colon 88.9% | SNB-75 CNS 103% | U251 CNS 99.1% | PC-3 prostate 91% | SK-MEL-5 melanoma 91.9% | UACC-62 melanoma 98.5% | LOX IMVI melanoma 90.7% | SK-MEL-28 melanoma 114%

CCOC(=O)C1=C(C)NC(SCc2nnc(-c3ccc(Cl)cc3)o2)=NC1c1ccc(Cl)cc1Cl (stereo unspecified)
inactive: HCT-15 colon 55.3% | HT29 colon 53.1% | SNB-75 CNS 84.1% | U251 CNS 65.3% | PC-3 prostate 45.1% | SK-MEL-5 melanoma 80.3% | UACC-62 melanoma 51.6% | LOX IMVI melanoma 58.3% | SK-MEL-28 melanoma 101%
